This is an account of results in PubChem BioAssay AID624040 (The Scripps Research Institute Molecular Screening Center, 2012).

The campaign covered roughly 360,000 compounds. About 2,100 (0.58%) were called active.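 Rule for the calls: active = inhibition above a per-plate cutoff, the mean of that plate's test compounds plus 3 SD (cut at about 27% in these data); inactive = the rest.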 Many of the other results were omitted from the sample, so actives are more common in it than they were.

Chain of Muscarinic acetylcholine receptor M5 (Homo sapiens) (P08912 whole entry, looked up): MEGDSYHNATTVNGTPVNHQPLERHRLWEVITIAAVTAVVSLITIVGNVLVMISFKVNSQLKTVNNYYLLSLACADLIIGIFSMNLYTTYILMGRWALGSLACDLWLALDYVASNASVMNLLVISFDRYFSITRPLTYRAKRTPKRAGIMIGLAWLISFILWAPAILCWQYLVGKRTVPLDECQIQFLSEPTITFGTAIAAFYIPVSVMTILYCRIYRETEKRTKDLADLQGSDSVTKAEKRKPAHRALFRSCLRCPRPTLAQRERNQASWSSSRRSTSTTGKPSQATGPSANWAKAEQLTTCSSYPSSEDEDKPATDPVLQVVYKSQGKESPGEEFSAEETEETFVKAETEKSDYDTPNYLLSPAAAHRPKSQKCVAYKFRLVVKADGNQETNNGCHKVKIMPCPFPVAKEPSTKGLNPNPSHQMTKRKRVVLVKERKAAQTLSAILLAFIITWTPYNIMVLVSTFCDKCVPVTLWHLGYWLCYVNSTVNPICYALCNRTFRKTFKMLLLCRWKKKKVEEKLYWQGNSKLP

The test concerns the target Muscarinic acetylcholine receptor M5 (Homo sapiens) (UniProt P08912). In words: CHRM5 blockers of acetylcholine calcium response – CHO cells, Fluo-8 calcium fluorescence, primary screen (AID 624040).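 Note: 0% = acetylcholine EC80 with DMSO and 100% = DMSO without agonist.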 The following applies: CHO-hM5 cells, ACh EC80, at 3 µM, stronger effect = higher value.
On to `O=C1C(Cl)=C(Oc2ccccc2)C(=O)c2ccccc21`, for which the inhibition (in general, the change of the read-out against control, counted positive when it falls) was 30.4% (active).

As for `COc1ccc(-c2cc(C(=O)N(C)Cc3ccc(OC)c(OC)c3OC)c3ccccc3n2)cc1OC`, the inhibition was 29.8% (active).

In the case of `CC(Sc1sc(=S)sc1SC(C)C(=O)O)C(=O)O` (configuration not stated), the inhibition is 0.68% (inactive).

Consider `CCc1ccc(CNC(=O)C2CCN(c3nnc(C)c4c(C)n(-c5ccc(C)cc5)nc34)CC2)cc1`, for which the inhibition was 0.33% (inactive).

In the case of `Cc1nc(C)c(C(=O)N(c2ccc(C)c(C)c2)C(C(=O)NCc2ccco2)c2ccccc2)s1` (configuration not stated), the inhibition was 2.62% (inactive).

For the molecule `Cc1ccc(C23CC4CC(CC(C(=O)NCC(=O)O)(C4)C2)C3)cc1`, the inhibition is 6.84% (inactive).

With `CN(C)c1ccc(NC(=S)N(CCc2ccccc2)C2CC(=O)N(c3c(Cl)cccc3Cl)C2=O)cc1` (configuration not stated), the inhibition was -4.62% (inactive).

In the case of `O=C(Nc1ccc(Cl)cn1)Nc1cccs1`, the inhibition was 31.8% (active).

As for `c1ccc(C(=NNc2nc3ccccc3s2)c2ccccn2)cc1`, the inhibition was 53.7% (active).

`CC1=C(C)CC(C(=O)NNC(=O)c2csc3c2CCC(C(C)(C)C)C3)C(C(=O)O)C1` (configuration not stated): the inhibition is -0.27% (inactive).

In the case of `CCO[C@H]1OC(C(=O)O)=C[C@@H](C2CCCCC2)[C@@H]1CCCO`, the inhibition was 9.63% (inactive).

For the molecule `COc1ccc(CCNC(=O)CCC(=O)NC2CCCCC2)cc1OC`, the inhibition is 15.9% (inactive).

As to `CC(=O)Nc1cccc(-c2ccnc3c2CC(C)(C(=O)NCc2ccccc2)O3)c1` (configuration not stated), the inhibition is -11.6% (inactive).

As for `CCCCCc1c(Cc2ccccc2)ncn1CCc1ccccc1OC`, the inhibition was 30.2% (active).

With `C=CCSc1nsc(NC(=O)Nc2cccc(C(C)=O)c2)n1`, the inhibition was 21.8% (inactive).

For `COc1ccc(S(=O)(=O)NCCCCOc2ccc(Cl)cc2)cc1`, the inhibition was 32.2% (active).

Consider `Cc1cc(NS(=O)(=O)c2ccc(NC(=O)c3cccc(OC(F)F)c3)cc2)nc(C)n1`, for which the inhibition is -2.8% (inactive).

`CC1(C)Cc2nc3sc4c(SCC(=O)NC(c5ccccc5)c5ccccc5)ncnc4c3cc2CO1`: the inhibition was -8.35% (inactive).

As to `COc1ccc(NC(=O)c2sccc2SCC#N)cc1`, the inhibition is 2.72% (inactive).

Consider `CC(C)(C)NC(=O)CN(C(=O)c1ccc(Cl)nc1)c1cccc2ccccc12`, for which the inhibition was 0.44% (inactive).

For the molecule `COc1cccc(CNc2nc3cc(-c4csc5ccccc45)sc3c(=O)n2C)c1`, the inhibition was 2.12% (inactive).

Take `O=C(CCc1nnc2ccc(NCc3ccccc3Cl)nn12)NCC1CCN(C2CCCC2)C1` (configuration not stated): the inhibition was 1.64% (inactive).

Regarding `C/C(CC(O)(/C=N/O)c1ccccc1)=N\O` (configuration not stated), the inhibition was -4.45% (inactive).

For `CCOc1ccc(Br)cc1CSC(=N)N`, the inhibition was 30.2% (active).

In the case of `COc1cc(OC)c(OC)cc1CN1CCN(C(=O)c2cccc3ccccc23)CC1`, the inhibition is 4.24% (inactive).

As for `CCOc1ccc(OCc2ccc(C(=O)N(C)c3ccccc3)o2)cc1`, the inhibition is 8.29% (inactive).

For `CC(=O)OCCC(C)C`, the inhibition is 6.5% (inactive).

Turning to `CN1CCN(C(=O)C2=C[C@H](c3ccc4c(c3)OCO4)C[C@H](OCc3ccc(CO)cc3)O2)CC1`, the inhibition is 3.48% (inactive).

As to `CC(=O)N1CCC(N(C(=O)Nc2ccc(Cl)cc2)C(C)C)CC1`, the inhibition was 12.4% (inactive).

As to `CCc1c(Nc2ccccc2Cl)nc(N)[nH]c1=O`, the inhibition was 6.79% (inactive).

Regarding `CCCC[C@@H]1CN=C(N)N1CCc1cc(C(F)(F)F)cc(C(F)(F)F)c1`, the inhibition is 32.4% (active).

With `CN(C)Cc1ccccc1C1(O)c2ccccc2CSc2ccccc21` (configuration not stated), the inhibition was 18.8% (inactive).
